Only some compounds are listed: those with a hit (about 7.5% of all), similar ones and a draw of the others.
SMN2 splice enh: qHTS Assay for Enhancers of SMN2 Splice Variant Expression. HEK293 SMN2-luciferase splicing reporter, luminescence, 30-36 h. Potency, µM (doses to about 46.1 µM), inactives show at the highest dose activity change, positive = activation, most hits filed as activators. 210,000 compounds, 2.8% hits; further: % of control where 0% means no effect; nearly all actives have a fitted effect of over 55% in size
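HEK293 cells carry an SMN2 […]–luciferase reporter in which exon 7 inclusion puts luciferase in frame. Cells were plated 10-12 h before compound addition, then incubated 30-36 h at 37C. ONE-Glo luminescence was read; sodium butyrate at 4.5 mM final served as control.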
Luc counter: Counterscreen for Luciferase (Kinase-Glo TM) Inhibition; Kinase-Glo luciferase, ATP luminescence, 8 min; Luciferin 4-monooxygenase (Photuris pensylvanica), Q27757; 200,000 compounds, 0.28% hits; Potency, µM (series often up to 38.3 µM), without a hit: top-dose activity change, negative = inhibition, most hits filed as inhibitors; further: on the % scale 0 is the no-effect control and ±100 the full control effect; nearly all actives have a fitted effect of over 60% in size
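Luminescence was the read-out, taken after 8-minute incubation at ambient temperature. Luciferase turned over luciferin with 10 uM ATP in imidazole pH 7.2 buffer containing KCl, MgCl2, Tween 20 and BSA.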
NPC1 promoter act: qHTS Assay for NPC1 Promoter Activators; Huh7 NPC1 promoter luciferase reporter, 24 h; Potency, µM (highest dose often 9.22 µM), for inactives: at the top dose activation, actives largely listed as activators; 320,000 compounds, 2.4% hits; further: % of control where 0% means no effect; nearly all actives have a fitted effect of over 60% in size
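Luminescence from an NPC1 promoter-driven luciferase reporter in stably transfected Huh7 cells was measured after 24 h compound treatment at 37 °C, followed by 10 min ambient incubation with luciferase detection reagent.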
Rab9 promoter act: qHTS Assay for Rab9 Promoter Activators. Huh7 Rab9 promoter-luciferase reporter, luminescence, 24 h. Potency, µM (doses to about 9.22 µM), for inactives: top-dose activation, negative = inhibition, hits mostly activators. 320,000 compounds, 2.8% hits. AID 485297, 2010; further: % of control where 0% means no effect; nearly all actives have a fitted effect of over 60% in size
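Steps: seed 1500 Huh7 Rab9-luc cells per well, rest 2 h at 37 °C; add compound in DMSO; incubate 24 h; add luciferase reagent, 10 min ambient; read luminescence.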
FLuc counter: qHTS profiling assay for firefly luciferase inhibitor/activator using purifed enzyme and Km concentrations of substrates (counterscreen for miR-21 project) | Luciferin 4-monooxygenase (Photinus pyralis), P08659 | purified FLuc, Km substrates, luminescence inhibition | Potency, µM (top dose mostly 57.5 µM), for the others: at the top dose activity change, negative = inhibition, usual class: inhibitors | 360,000 compounds, 6.9% hits | AID 588342, 2011;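 further: plate controls were vehicle for no effect and reference inhibitor for full effect; nearly all actives have a fitted effect of over 55% in size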
Target sequence (P08659 whole entry, looked up): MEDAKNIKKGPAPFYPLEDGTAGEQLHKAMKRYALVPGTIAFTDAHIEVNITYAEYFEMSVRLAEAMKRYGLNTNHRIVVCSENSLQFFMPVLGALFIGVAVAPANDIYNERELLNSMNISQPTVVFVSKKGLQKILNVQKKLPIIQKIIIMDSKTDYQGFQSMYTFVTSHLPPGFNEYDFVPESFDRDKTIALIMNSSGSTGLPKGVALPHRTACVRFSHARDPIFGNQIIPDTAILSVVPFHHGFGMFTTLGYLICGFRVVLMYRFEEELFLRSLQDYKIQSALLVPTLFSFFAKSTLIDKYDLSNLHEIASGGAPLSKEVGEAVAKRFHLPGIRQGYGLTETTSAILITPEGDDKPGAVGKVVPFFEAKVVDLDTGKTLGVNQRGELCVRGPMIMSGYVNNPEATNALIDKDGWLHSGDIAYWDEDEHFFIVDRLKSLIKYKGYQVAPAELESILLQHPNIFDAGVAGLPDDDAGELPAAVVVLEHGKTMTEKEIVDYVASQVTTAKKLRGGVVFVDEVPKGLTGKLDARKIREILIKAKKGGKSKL
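Purified P. pyralis luciferase (10nM final) with 10uM D-luciferin and 10uM ATP (Km levels) in 50mM Tris acetate pH 7.5, 10mM Mg acetate, 0.01% Tween-20, 0.05% BSA; qHTS 6-point titration, ~60 µM downward; luminescence read.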
ELG1 genotoxic: qHTS screen for small molecules that induce genotoxicity in human embryonic kidney (HEK293T) cells expressing luciferase-tagged ELG1. HEK293T ELG1-luciferase reporter, luminescence, 16 h. Potency, µM (series often up to 46 µM), inactives show at the highest dose activity change, positive = activation, usual class: activators. 330,000 compounds, 1.3% hits. AID 504466, 2011; further: % of control where 0% means no effect; nearly all actives have a fitted effect of over 60% in size
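Cells (2,000/well) expressing the ELG1-luciferase fusion are dosed by pin tool and kept 16 hr at 37 °C, 5% CO2. Signal comes from ONE-Glo luciferase reagent after 30 min at room temperature.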
An asterisk follows results filed as active; ? = inconclusive; · = no result given; [ ] = remark or other dose. The call rests on the fitted dose curve; in most records, active means well fitted curve in the direction sought with a large enough effect; inconclusive means small, poorly fitted or top-dose-only effect, or another doubt; inactive means no such curve, though single readings can be large; an effect the other way counts as inactive or inconclusive. Potency means the concentration at half of the fitted maximal effect.

SMILES	SMN2 splice enh	Luc counter	NPC1 promoter act	Rab9 promoter act	FLuc counter	ELG1 genotoxic
CC1=C(/C=C/C(=C/C=C/C(C)=C/C(=O)O)c2ccc(C)cc2)C(C)(C)CCC1	·	4%[39.9 µM]	·	·	·	·
COc1cccc(/C=N/Nc2ncnc3scc(-c4ccccc4)c23)c1O	-75%	0%	-9%	-26%	21µM*	-3%
Cc1nc(SCC(N)=O)c([N+](=O)[O-])[nH]1	13%	6%	-2%	-6%	-2%	-1%
CC(=O)c1cccc(NC(=O)C2C3C=CC(C4CC34)C2C(=O)O)c1 (stereo not drawn)	-2%	7%	6%	-4%	-1%	-1%
CC(=O)Nc1ccc(-c2csc(NNC(=O)c3ccccc3)n2)cc1	-1%	4%	-1%	19%	4%	-1%
Nn1c(-c2ccccc2Cl)nnc1-c1ccccc1Cl	?	-9%	3.5µM*	4µM*	0.95µM*	?
Cc1ccc(-c2nnc(Nc3ccc(F)cc3)c3ccccc23)cc1S(=O)(=O)NC(C)C	-15%	·	·	·	?	·
CN(C)c1oc(-c2ccc(OCc3ccccc3)cc2)nc1C#N	?	-1%	17%	6%	?	16µM*
CCC1CSC(Nc2ccc(C(=O)/C=C/c3cccc(C)c3)cc2)=N1 (stereo not drawn)	-59%	3%	-4%	-3%	?	13%
COc1ccccc1N1C(C)=CC(=C(C#N)c2nc3ccccc3s2)C=C1C	-43%	4%	16%	3%	3µM*	14%
CSC1=N/C(=C\c2cccnc2)C(=O)N1c1ccccc1	11%	-1%	1%	-3%	12µM*	15%
CN(C)c1ccc(N=Nc2ccccc2C(=O)OCC(=O)N(C)C2CCCCC2)cc1	?	-3%	26%	?	1.1µM*	0%
c1ccc2oc(-c3ccn[nH]3)cc2c1	·	·	2.8µM*	3.2µM*	8.5µM*	?
NNc1nc(Nc2ccccc2)nc(Nc2ccccc2)n1	-4%	-2%	9%	0%	?	-2%
COc1ccc(C(=O)Nc2ccc(F)cc2F)cc1OC	4%	-10%	13%	15%	-1%	14%
O=C1Nc2ccccc2N=C(c2ccccc2)C1Br (stereo not drawn)	·	2%	4%	27%	-18%	2%
Cc1ccc(NC(=O)C2CCCN(S(=O)(=O)c3cn(C(C)C)cn3)C2)c(C)c1 (stereo not drawn)	·	·	·	·	-3%	·
O=C(c1cc2cc(F)ccc2[nH]1)N1CCc2ccccc21	·	·	4µM*	3.5µM*	?	?
Cc1ccc2c(=O)cc(C(=O)Nc3c(C(=O)c4ccccc4)oc4ccccc34)oc2c1	9%	·	·	·	1%	·
Cc1ccnc(NC(=O)c2ccccc2NC(=O)c2ccc(Cl)cc2Cl)c1	·	·	-23%	-14%	12µM*	?
O=C(O)COc1cccc(-c2ocnc2-c2nc(-c3ccccc3)c(-c3ccccc3)o2)c1	·	-1%	·	·	·	·
O=C(Cc1ccc(Br)cc1)Nc1ncc([N+](=O)[O-])s1	·	·	?	?	?	-3%
CC1CCCN(Cc2c(O)ccc3c(=O)c(-c4ccccc4Cl)c(C(F)(F)F)oc23)C1 (stereo not drawn)	-3%	·	·	·	0%	·
CCCc1c(OCCCOc2ccc(OCC(=O)O)cc2)ccc(CC=O)c1O	·	1%	·	·	·	·
COc1ccccc1CCNC(=O)c1cccn1-c1nnc(N2CCCC2)s1	·	·	·	·	3%	·
SMILES	SMN2 splice enh	Luc counter	NPC1 promoter act	Rab9 promoter act	FLuc counter	ELG1 genotoxic
COc1ccc(NC(=O)Nc2ccc(C(C)C)cc2)cc1	·	·	24%	?	?	12%
O=C(/C=C/c1ccc(-c2ccccc2)cc1)NCc1cccnc1	·	·	21%	13%	7.6µM*	2%
CCOC(=O)c1sc(NC(=O)CSc2nc3c(cc2C#N)CCCCC3)c(C#N)c1C	4%	-1%	29%	18%	-6%	-4%
O=C(CSc1nnc(-c2ccccc2Cl)o1)Nc1ccccn1	·	2%	?	0.56µM*	-16%	?
CC1(C)Cc2c(sc(NC(=O)c3ccc(Br)o3)c2C#N)CO1	13µM*	-1%	2.5µM*	3.5µM*	2.4µM*	22%
COc1ccc(C(=O)Nc2cc(C(C)C)c(O)c(S(=O)(=O)c3ccc(Cl)cc3)c2C)cc1	11µM*	·	·	·	?	·
CC1C(=O)NN=C1C(=O)N/N=C/c1ccco1 (stereo not drawn)	7%	?	-2%	15%	-2%	0%
CC1Cc2cc(/C=C3/SC(=S)N(C)C3=O)ccc2O1 (stereo not drawn)	·	·	?	?	1.1µM*	?
CCCOc1ccc(-c2nnc(-c3cccs3)o2)cc1	4.5µM*	-14%	0.71µM*	0.56µM*	0.67µM*	?
CCC(Sc1nnc2c3ccccc3n(C)c2n1)C(=O)Nc1nnc(C(C)C)s1 (stereo not drawn)	4%	·	·	·	?	·
COc1ccc(C)cc1NC(=O)C1CCN(S(=O)(=O)c2ccc3[nH]c(=O)oc3c2)CC1	·	·	·	·	-15%	·
COC(=O)CNC(=O)CSc1ccccn1	·	·	0%	-6%	-4%	0%
Cc1nnc2sc(-c3ccc(N(C)C)cc3)nn2c1=O	·	·	3.2µM*	?	7.6µM*	16µM*
Cc1cccc(NC(=S)NNC(=O)c2sccc2C)c1	-13%	-3%	1%	?	15µM*	?
Cc1cc2nn(-c3ccc(F)cc3)nc2cc1NC(=O)c1cccc2c(Cl)cccc12	6%	·	·	·	-8%	·
CCOC(=O)c1ccc(NC(=S)NC(=O)c2nn(CC)cc2Br)cc1	12%	0%	10%	2%	-3%	2%
Fc1cccc(Cl)c1-c1nnc2ccc3ccccc3n12	-51%	-3%	-8%	-8%	19µM*	5%
COc1ccc(-n2nc(C(=O)NCC(=O)Nc3cc(OC)c(OC)c(OC)c3)c3ccccc3c2=O)cc1OC	·	·	-5%	-2%	-1%	-9%
O=C(OCc1nnc(-c2ccccc2)o1)c1cc(=O)c2ccccc2o1	6%	7%	3%	5%	?	8%
Cc1cnc(CNc2ncnc3ccc(-c4cccc(C#N)c4)cc23)cn1	-1%	-4%	·	·	·	·
Cc1ccc(/C(O)=C/C(=O)C(=O)NC23CC4CC(CC(C4)C2)C3)cc1	·	·	?	3.2µM*	17µM*	6%
COc1ccc(C2CC(=O)c3c([nH]c(C(=O)OC4CCCCCC4)c3C)C2)cc1 (stereo not drawn)	-17%	·	·	·	2%	·
O=C(NCCc1ccc(Cl)cc1)c1cccc(NC2=NC3CS(=O)(=O)CC3S2)c1 (stereo not drawn)	·	·	-2%	0%	17µM*	0%
O=C(COc1ccc2c(c1)CCC2)Nc1ccccn1	·	·	4µM*	3.2µM*	0.17µM*	?
N/C(=N\OC(=O)c1cc(Cl)ccc1Cl)c1ccccn1	5µM*	-13%	?	5µM*	1.5µM*	?

From PubChem BioAssay
